Compound activity as filed in PubChem BioAssay.
This is a sample that favours compounds with a hit; in the whole collection about 2.9% have one here.
PAFAH1B2 inh: inhibitors of human PAFAH1B2; inhibition, % at 3.39 µM; recombinant PAFAH1B2, FP-rhodamine activity probe, fluorescence polarization; AID 492953; 1.2% of 340,000 active; P68402;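 active means inhibition above the mean of all tested compounds plus 3 SD, cut at about 24% in these data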;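 further: 0% = enzyme with DMSO and 100% = wells lacking PAFAH1B2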
Target sequence (P68402 whole entry, looked up): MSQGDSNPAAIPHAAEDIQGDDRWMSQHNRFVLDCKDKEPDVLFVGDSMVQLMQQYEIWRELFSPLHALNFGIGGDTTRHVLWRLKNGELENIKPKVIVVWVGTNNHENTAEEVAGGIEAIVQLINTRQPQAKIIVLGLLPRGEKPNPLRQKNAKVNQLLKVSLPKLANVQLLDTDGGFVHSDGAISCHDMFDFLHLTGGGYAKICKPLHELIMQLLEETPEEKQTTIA
EBNA-1 inhibitor: blocks EBNA-1 binding to DNA; EBNA-1 DNA binding, fluorescence polarization; inhibition, % at 14.8 µM; 0.34% of 300,000 active; in the data active means inhibition above about 28%
ZTA counter: blocks Epstein-Barr virus ZTA, an EBNA-1 counter-screen. ZTA-DNA binding, fluorescence polarization. P03206. 0.15% of 320,000 active. AID 2234. inhibition, % at 11 µM; in the data active means inhibition above about 33%
pPAFAH FP inh: pPAFAH (human) enzyme inhibition. Q13093. recombinant pPAFAH, FP-rhodamine probe fluorescence polarization. inhibition, % at 3.39 µM. 1.5% of 330,000 active;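 active means inhibition above the mean inhibition across the screen plus 3 SD, cut at about 25% in these data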;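 further: inhibitors block binding of the rhodamine activity-based probe so polarization drops; 0% = enzyme with DMSO and 100% = wells lacking pPAFAH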
PAFAH1B3 inh: inhibitors of human PAFAH1B3; Q15102; recombinant PAFAH1B3, FP-rhodamine probe, fluorescence polarization; inhibition, % at 3.39 µM; 0.28% of 340,000 active;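 active means inhibition above the screen-wide average of all tested compounds plus 3 SD, cut at about 25% in these data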;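 further: 0% = enzyme with DMSO only and 100% = wells lacking PAFAH1B3 protein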
PAFAH2 inh: PAFAH2 (human) inhibition; Q99487; recombinant PAFAH2, FP-rhodamine activity probe, fluorescence polarization; inhibition, % at 3.39 µM; 0.99% of 340,000 active; AID 492956;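 active means inhibition above the mean over all tested compounds plus 3 SD, cut at about 30% in these data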;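 further: inhibitors block probe labeling of enzyme so polarization drops; 0% = enzyme with DMSO and 100% = wells lacking PAFAH2 protein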
* = called active by the depositor; · = not tested or not shown.

SMILES | PAFAH1B2 inh | EBNA-1 inhibitor | ZTA counter | pPAFAH FP inh | PAFAH1B3 inh | PAFAH2 inh
O=C(/C=C/c1ccco1)c1ccc(NC(=O)C23CC4CC(CC(C4)C2)C3)cc1 | 2 | 17 | 19 | 32* | -11 | -5
CS(=O)(=O)c1ccc(Cl)c(NC(=O)CSc2n[nH]c(-c3cccs3)n2)c1 | 4 | · | 6 | 3 | -1 | 6
CCCn1c(SCC(N)=O)nc2c(c1=O)C1(CCCC1)Cc1ccccc1-2 | 24 | -12 | 3 | 8 | 4 | -8
CC1(C)Cc2noc(N)c2C(C)(C)N1OC(=O)c1ccccc1 | 3 | -6 | -12 | 2 | 1 | 0
Cc1[nH]c2ccccc2c1N=Nc1cccc(C(=O)O)c1 | 2 | 10 | 3 | 5 | 8 | 7
CC1(C)CC2CC(C)(CN2C(=O)CN2C(=O)c3ccccc3C2=O)C1 (configuration not stated) | 24* | 3 | 6 | 5 | 4 | -8
Cc1cccc(N(C)C(=O)COc2cc(=O)n(C)c3ccccc23)c1 | 4 | -5 | 4 | 34* | 8 | -3
Cc1ccc(NC(=O)CCCCCN2C(=O)[C@@H]3Cc4ccccc4CN3C2=O)cc1 | 28* | -6 | -20 | 3 | 7 | 9
Cc1cccc(NC(=O)CCCCCN2C(=O)[C@@H]3Cc4ccccc4CN3C2=O)c1 | 5 | -2 | -1 | 5 | 3 | 12
COc1ccc2c(c1)c(/C=N/Nc1ccc(C(=O)O)cc1)c(C)n2C | 3 | -12 | -26 | 25* | 8 | 6
Cc1nc2c(nc1C)C(=O)c1ccccc1C2=O | 4 | · | · | · | 8 | 4
N#CCC(=O)Nc1ccc(C(=O)N2CCN(c3ccccn3)CC2)cc1 | 7 | 8 | 9 | 6 | 9 | -9
COC(=O)c1ccc(S(=O)(=O)NCc2ccco2)n1C | -1 | 13 | 0 | 4 | 10 | -2
O=C(Nc1ccccc1O)c1ccc(NS(=O)(=O)c2cccc3cccnc23)cc1 | -7 | 2 | 21 | 11 | 4 | -5
COc1ccc2c(-c3ccccc3)cc(SCC(=O)NC(N)=O)nc2c1 | 2 | -4 | 0 | 7 | 3 | -6
CCOC(=O)Cc1csc(NC(=O)Cn2cnc3c2c(=O)n(C)c(=O)n3C)n1 | -4 | -14 | -15 | -2 | -1 | 2
Cc1ccc([C@H]2C(C(=O)O)=C[C@@H](C(C)(C)C)N2S(=O)(=O)c2ccc(C)cc2)cc1 | 24* | · | · | 2 | 1 | 5
C=CCOC(=O)C1=C[C@H](c2ccc(Br)cc2)C[C@H](OCc2ccc(CO)cc2)O1 | 7 | 0 | 11 | 8 | 7 | -1
CCCCCCCCCCCCCC(=O)O | 35* | · | -3 | 2 | 14 | 12
COc1ccc(NS(=O)(=O)c2cc(NC(=O)c3ccc(C)s3)ccc2N2CCOCC2)cc1 | 0 | 11 | 2 | 27* | -4 | -9
Cc1cccc(N(CC(=O)N2CCCCCC2)S(C)(=O)=O)c1 | -1 | 1 | -3 | 0 | 7 | -5
Cc1cc(C(=O)NN=C2CC(=O)CC(C)(C)C2)c(C)o1 | 7 | · | · | 0 | 0 | -5
O=C(Nc1ccc(F)cc1)Nc1nnc(-c2ccco2)s1 | -2 | -5 | 4 | 1 | 3 | -5
O=C(c1ccccc1NS(=O)(=O)c1ccc(F)cc1F)N1CCCCC1 | 11 | · | · | 5 | 7 | -3
Cc1nc2cc(NCc3ccc(Cl)cc3)ccc2n1C | 28* | -4 | 6 | 1 | -2 | -2
COC1=C(N)C(=O)c2nc(C)ccc2C1=O | 27* | · | · | · | 63* | 18
Cc1ccc(-c2nc(Nc3ccc(O)cc3)c3ccccc3n2)cc1 | 2 | -13 | -6 | 26* | 22 | -2
O=C(O)c1ccccc1-c1ccccc1C(=O)NCc1cccc(C(F)(F)F)c1 | 29* | -7 | 2 | -3 | -3 | -4
O=S(=O)(/N=C(/Nc1ccccc1)c1ccccc1O)c1ccccc1 | 7 | -10 | 7 | -3 | 4 | -3
